Hits are enriched below; roughly 19% of the tested compounds scored in any of these assays.
DT40 TDP1 CPT = growth inhibition of DT40 Tdp1-/-;hTDP1 cells with camptothecin (screen for TDP1 inhibitors); AID 686979; chicken DT40 Tdp1-/-;hTDP1 cells + 20 nM CPT, ATP luminescence, 48 h; 420,000 tested, 12% active; Potency, µM (series often up to 46.2 µM), without a hit: top-dose activity change, negative = growth inhibition, most hits filed as inhibitors; further: potency means the concentration at half of the fitted maximal effect; on the % scale 0 is the no-effect control and ±100 the full control effect; nearly all actives have a fitted effect of over 55% in size
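Cell growth measured by CellTiter-Glo luminescence after a minimum 48 h, 37 C compound exposure with 20 nM CPT in Tdp1-knockout DT40 cells stably expressing hTDP1, seeded 400/well; qHTS titration format.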
MCF10A rereplic = DNA re-replication induction in MCF 10a cells; MCF 10A DNA re-replication, Hoechst nuclear intensity, 48 h; Potency, µM (titrated, usually from 46.1 µM), inactives show at the highest dose activity, positive = re-replication, most hits filed as activators; 350,000 tested, 2.9% active; further: potency means the concentration at half of the fitted maximal effect; % of control where 0% means no effect; nearly all actives have a fitted effect of over 50% in size
IL-1B inflam inh = inhibitors of inflammasome signaling (IL-1 beta secretion); 360,000 tested, 4.7% active; activity change, % at 57.5 µM; AID 743279; THP-1 LPS/ATP IL-1B secretion, AlphaLISA, 16 h; hits give low values; in the data active means activity change below about -50%; inconclusive means mostly about -30% to -49%; further: on the % scale 0 is the no-effect control and ±100 the full control effect
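Secreted IL-1B measured by AlphaLISA bead assay after 16 h compound exposure of THP-1 cells; compounds (final up to 57.5 uM) added 1 h before LPS (250 ng/mL) and ATP (1.25 mM) stimulation; lower signal means less secretion.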
Chronic BCR inh = inhibitors of chronic active B-cell receptor signaling | ABC-DLBCL IkBa-CBG/CBR reporter, luminescence ratio, 4 h | Potency, µM (highest dose often 46.1 µM), inactives show at the top dose activity change, negative = inhibition, actives largely listed as inhibitors | 340,000 tested, 0.05% active | AID 493014; active means well fitted inhibition curve with a large enough effect in the signal ratio, with a control signal flat, not every such curve was filed as active; inconclusive means small, poorly fitted or top-dose-only effect, or effect the other way, or a change in a side signal; the % refers to the signal ratio;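 further: potency means the concentration at half of the fitted maximal effect; plate controls were basal doxycycline-induced cells for no effect and cells given 10 µM MG132 for full effect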
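TMD8 ABC-DLBCL cells carrying doxycycline-inducible green luciferase fused to IkappaBalpha plus unfused red luciferase were exposed to compounds (up to 46 uM) for 4 hrs at 37C. Activity came from the overlap-corrected green/red luminescence ratio.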
SW480 rerep = induces DNA re-replication in SW480 colon adenocarcinoma cells | SW480 DNA re-replication, Hoechst DNA content imaging, 48 h | 340,000 tested, 1.8% active | AID 624297 | Potency, µM (doses to about 46.1 µM), for inactives: at the highest dose re-replication activation, actives largely listed as activators; further: potency means the concentration at half of the fitted maximal effect; % of control where 0% means no effect; nearly all actives have a fitted effect of over 55% in size
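Readout is total intensity of Hoechst-stained nuclei, excited at 405 nm and collected at 500-530 nm. Compound treatment lasted 48 hr at 37 C in 5% CO2 before staining.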
TDP1 cell noCPT = qHTS for Inhibitors of human tyrosyl-DNA phosphodiesterase 1 (TDP1): qHTS in cells in absence of CPT. DT40 Tdp1-/- hTDP1 cells, no CPT, ATP luminescence, 48 h. Potency, µM (titrated, usually from 46.2 µM), without a hit: at the highest dose activity change, negative = growth inhibition, actives largely listed as inhibitors. 420,000 tested, 15% active. AID 686978, 2013; further: potency means the concentration at half of the fitted maximal effect; on the % scale 0 is the no-effect control and ±100 the full control effect; nearly all actives have a fitted effect of over 55% in size
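Readout: luminescence from CellTiter-Glo after 30 min in the dark at RT. Cells: DT40 Tdp1-/- with stable hTDP1, 400/well. Exposure: compounds alone, ≥48 hr, 37 °C.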
The depositor's hits bear a star; ? = inconclusive; / = no result given; [ ] = remark or other dose. Unless noted, the call rests on the fitted dose curve; in most records, active means well fitted curve in the direction sought with a large enough effect; inconclusive means small, poorly fitted or top-dose-only effect, or another doubt; inactive means no such curve, though single readings can be large; an effect the other way counts as inactive or inconclusive.

SMILES	DT40 TDP1 CPT	MCF10A rereplic	IL-1B inflam inh	Chronic BCR inh	SW480 rerep	TDP1 cell noCPT
Cc1cc(C)cc(Nc2cc(C(=O)NCCCN(Cc3ccccc3)C(C)C)c3ccccc3n2)c1	3.3µM*	/	/	0%	/	3.3µM*
COc1ccc(C(=O)NCCN2CCOCC2)cc1S(=O)(=O)Nc1ccc(C)cc1	-12%	-1%	24	-1%	?	3%
COCCCNC(=S)NNC(=O)C1CC1c1ccc(C(C)(C)C)cc1 (centres undefined)	12µM*	-1%	8	-1%	0%	8.2µM*
CCOc1ccc(NCc2cccn2-c2nnc(N3CCC(C(=O)NCc4cccc(OC)c4)CC3)s2)cc1	?	/	/	/	/	6.5µM*
COc1ccc(N2CCN(CCCNC(=O)c3cnn(-c4ccc(C)cc4)c3-n3cccc3)CC2)cc1	5.8µM*	/	/	/	/	5.2µM*
COC(=O)c1sc2nc(N3CCCCC3)c3c(c2c1N)CCCC3	-15%	7.1µM*	-9	?	1%[9.22 µM]	-28%
Cc1cccc(N2CCN(S(=O)(=O)c3cc(C(=O)Nc4ccc(Oc5ccccc5)cc4)ccc3F)CC2)c1C	5.2µM*	/	/	2%	/	?
COc1ccc(/C=N/NC(=O)c2ccoc2C)cc1CN1CCN(c2ccc(F)cc2)CC1	?	-12%	-14	?	-3%	15µM*
Cc1cccc(C)c1NC(=S)N1CCC(c2ccccc2)C1 (centres undefined)	-2%	2%	-15	1%	-7%	?
COc1ccc(NC(=O)N(C)[C@H]2C[C@H]3c4[nH]c5ccccc5c4CCN3C(=O)[C@H]2[C@H](C)O)cc1	-25%	/	1	/	/	?
CC(=O)N1CCCc2cc(S(=O)(=O)N3CCC(C(=O)N(C)C4CCCCC4)CC3)ccc21	?	/	/	/	/	23µM*
O=C(N/N=C/C(Cl)=C/c1ccccc1)c1ccccc1F	?	?	-69*	?	15%	?
O=C(Nc1ccccc1)C1=C[C@H](c2ccc(Br)cc2)C[C@H](OCc2ccc(CO)cc2)O1	29µM*	?	-53*	?	11%[9.22 µM]	?
CCc1nc2ccc(C(=O)N3CCCCC3)cn2c1N(C)CCCc1ccccc1	?	/	18	/	/	?
CN(Cc1cnn(Cc2ccccc2)c1)C(=O)CN=C1NS(=O)(=O)c2ccccc21	-9%	2%	-15	1%	-7%	-14%
COCOCCn1cc(CN2CCS(=O)(=O)N(Cc3ccc(-c4ccc(Cl)nc4)cc3)C(C)C2=O)nn1 (centres undefined)	-22%	/	-4	/	/	?
Cc1ccc(C)c(OCc2cc(C(=O)N3C[C@@H](C)O[C@@H](C)C3)no2)c1	16µM*	?	-15	0%	0%	?
C#C[C@]1(O)CC[C@H]2[C@@H]3CCC4=CCCC[C@@H]4[C@H]3C(=C)C[C@@]21CC	3%	13µM*	/	/	3%	-8%
CC(=O)N1CCCC1c1nc2ccccc2n1Cc1cc(C)ccc1C (centres undefined)	23µM*	/	/	/	/	23µM*
O=C1C=C(C2OC(CO)C(O)C2O)C(=O)N1 (centres undefined)	4.6µM*	?	?	/	?	6.5µM*
Cc1cc(C)n(CC(=O)NNC(=O)COc2ccc(Br)cc2F)n1	-7%	-6%	11	-1%	-9%	-6%
C=CCn1c(SCc2nc3ccccc3c(=O)[nH]2)nc2ccccc2c1=O	?	?	14	-13%	16%	?
Cc1nn(CC(=O)Nc2ccccc2C(F)(F)F)c(=O)c2cccn12	1%	-14%	-6	-16%	-3%	-7%
CCOC(=O)C(C)(C)N(Cc1ccccc1C)S(=O)(=O)c1ccc(Cl)c([N+](=O)[O-])c1	?	18µM*	-97*	?	?	12µM*
CC(=O)/C=C\c1ccccc1OC(=O)c1cc2ccccc2oc1=O	0%	4%	-23	0%	-19%	-4%
SMILES	DT40 TDP1 CPT	MCF10A rereplic	IL-1B inflam inh	Chronic BCR inh	SW480 rerep	TDP1 cell noCPT
Cc1cccc(CC(=O)Nc2cccc(-c3nc4cccnc4s3)c2)c1	-15%	/	/	/	/	?
CCOc1ccc(S(=O)(=O)NCc2ccc3c(c2)OCO3)cc1C(=O)O	-7%	-1%	5	5%	-7%	1%
CC(C)Oc1ccc(C2c3c(oc4ccccc4c3=O)C(=O)N2CCCN2CCOCC2)cc1 (centres undefined)	26µM*	?	0	0%	11%	?
O=C(/C=C\c1ccccc1OC(=O)c1ccccc1F)c1cc2ccccc2o1	8.2µM*	?	-104*	13µM*	5%	15µM*
O=C(c1ccccc1)c1ccc(-n2ccnc2)c([N+](=O)[O-])c1	-26%	2%	20	1%	-4%	21µM*
COc1ccc(-n2c(SCC(=O)NCc3ccccc3)nc3ccsc3c2=O)cc1	?	/	/	12%	/	?
Cc1ccnc(NC(=O)c2cccc3ccccc23)c1	?	23%	-11	-2%	-2%	-16%
COc1ccc(C(=O)/C=C/c2ccc(N3CCCCC3)c([N+](=O)[O-])c2)cc1	?	8.2µM*	-101*	?	?	?
CC1=NN(C(N)=S)C(=O)C1N=Nc1cccc([N+](=O)[O-])c1 (centres undefined)	?	?	28	?	-1%	-13%
CCc1ccc(OC(=O)CSc2nnc(-c3ccc4c(c3)OCO4)o2)cc1	-1%	/	/	/	/	-6%
C/C(=N\NC(=O)c1cc2ccccc2cc1O)c1ccc2c(c1)OCO2	2%	9%	9	9%	3%	-29%
COc1cccc(NC(=O)CN2C(=O)c3cccnc3Oc3ccc(Cl)cc32)c1	?	2%	23	?	-4%	?
NS(=O)(=O)c1ccc(NC(=S)N2CCN(C(=O)C3CCCO3)CC2)cc1 (centres undefined)	-4%	-16%	24	-4%	-1%	18%
Cc1ccc(S(=O)(=O)Nc2ccc3c(c2)nc(CCN2CCOCC2)n3C)cc1	0%	0%	?	?	2%	9%
COc1cc([N+](=O)[O-])ccc1NC(=O)CN(C)C	3%	?	-11	-5%	4%	-16%
CCOC(=O)C1=C(C)N(CCC(=O)O)C(=O)NC1c1ccccc1Cl (centres undefined)	1%	?	21	/	-4%	5%
COC(=O)C1CCN(C2CN(Cc3ccccc3)S(=O)(=O)C2)CC1 (centres undefined)	-18%	/	10	/	/	-2%
CCOc1ccccc1N(CC(=O)N1CCC(C)CC1)S(=O)(=O)c1ccc(C)cc1	9.2µM*	-3%	-3	7%	-6%	15µM*
O=C(NCCc1csc(-c2ccc(Cl)cc2)n1)c1ccco1	?	17%	-23	-14%	-13%	15µM*
